Bioassay records as filed in PubChem.
An excerpt weighted towards active compounds, which were near 4.1% of everything screened.
AmpC detergent = qHTS Inhibitors of AmpC Beta-Lactamase (assay with detergent); 0.041% of 370,000 active; AID 485294, 2010; Potency, µM (series often up to 114 µM), most hits filed as inhibitors; AmpC hydrolysis of nitrocefin, absorbance 480 nm, 0.01% Triton; note: nearly all actives have a fitted effect of over 25% in size
Target sequence (P00811 whole entry, looked up): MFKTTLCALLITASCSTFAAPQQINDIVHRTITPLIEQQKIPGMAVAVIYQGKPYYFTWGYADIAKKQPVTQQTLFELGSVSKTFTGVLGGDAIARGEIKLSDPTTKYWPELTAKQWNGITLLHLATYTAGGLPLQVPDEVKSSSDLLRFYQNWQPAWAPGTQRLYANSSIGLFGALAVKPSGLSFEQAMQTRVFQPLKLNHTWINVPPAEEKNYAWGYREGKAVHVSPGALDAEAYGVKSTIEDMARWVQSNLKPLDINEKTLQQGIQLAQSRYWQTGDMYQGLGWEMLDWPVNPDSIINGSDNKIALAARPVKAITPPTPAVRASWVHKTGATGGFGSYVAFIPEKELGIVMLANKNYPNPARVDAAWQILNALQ
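20 mM phosphate pH 7.0 + 0.01% (detergent screen) or 0.0001% Triton X-100; 5.3 nM AmpC reagent; cpd preinc 15 min RT; nitrocefin (800 uM stock) to start; A480 q20 s × 4 min; Activity was normalised to no-enzyme and no-compound control wells.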
AMA1 RON2 block = qHTS for Inhibitors of AMA1-RON; Towards Development of Antimalarial Drug Lead: Primary Screen; AID 720542, 2013; 0.2% of 360,000 active; Potency, µM (titrated, usually from 58.2 µM), usual class: inhibitors; Plasmodium falciparum AMA1 (3D7) - RON2 peptide interaction; AlphaScreen AMA1-biotinylated RON2 peptide binding; note: nearly all actives have a fitted effect of over 45% in size
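AMA1 (3D7) with his tag at 25 nM final met compounds first, then biotinylated RON2 peptide at 25 nM; detection used donor plus acceptor beads, 10 µg/mL apiece, read by AlphaScreen after 30 min at room temperature.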
Sm TGR inh = qHTS Assay for the Inhibitors of Schistosoma Mansoni Peroxiredoxins | purified TGR, DTNB reduction, TNB absorbance 405 nm | Potency, µM (doses to about 114 µM), usual class: inhibitors | 3% of 360,000 active; note: nearly all actives have a fitted effect of over 60% in size
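First, TGR (20 nM dispensed) and NADPH were mixed with compound. Second, a 15 min room-temperature incubation followed. Third, further NADPH and then DTNB were added to start the reaction. Finally, TNB absorbance was monitored kinetically.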
AmpC no deterg = qHTS Inhibitors of AmpC Beta-Lactamase (assay without detergent). Potency, µM (highest dose often 57.1 µM), actives largely listed as inhibitors. AmpC nitrocefin hydrolysis, absorbance 480 nm, 0.0001% Triton. 0.52% of 330,000 active. P00811; note: nearly all actives have a fitted effect of over 20% in size
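20 mM phosphate pH 7.0 + 0.01% (detergent screen) or 0.0001% Triton X-100; 5.3 nM AmpC reagent; cpd preinc 15 min RT; nitrocefin (800 uM stock) to start; A480 q20 s × 4 min; Activity was normalised to no-enzyme and no-compound control wells.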
FMDV inh = High Throughput Screening for Foot and Mouth Disease Virus Antivirals; FMDV antiviral cell-based qHTS; Potency, µM (highest dose often 57.9 µM), usual class: inhibitors; 1.2% of 410,000 active; calls by dose curve; tested in HEK293T cells; note: read-out not given here; nearly all actives have a fitted effect of over 45% in size
Of the large screens only hits and unclear results are named; the others gave an inactive call. Unless noted, calls come from the whole dose curve; as a rule, active = well fitted curve in the direction sought with a large enough effect; inconclusive = small, poorly fitted or top-dose-only effect, or another doubt; inactive = no such curve, though single readings can be large; an effect the other way counts as inactive or inconclusive.

O=C(CN(c1ccc(Cl)cc1)S(=O)(=O)c1ccc(Cl)c([N+](=O)[O-])c1)NCCc1ccc(F)cc1	Sm TGR inh inconclusive, AmpC no deterg 32µM
COc1ccc(CNC(=S)Nc2ccccc2)cc1	Sm TGR inh 35µM
O=C(CSc1nnc(SCc2ccc(Cl)cc2)s1)N/N=C/c1ccc(C(=O)O)cc1	none
Oc1cc(-c2cccs2)cc2c1OCCN(Cc1cn[nH]c1-c1ccc(Cl)cc1)C2	none (no result: AmpC detergent, AMA1 RON2 block, Sm TGR inh, AmpC no deterg)
COc1ccc(-c2nc(CSCC(=O)NC3CC3)c(C)o2)cc1OC	AmpC detergent inconclusive
Cn1c(SCC(=O)N/N=C/C=C/c2ccccc2[N+](=O)[O-])nc2ccccc21	AmpC detergent inconclusive
O=C1NC(=O)C(c2ccccc2[N+](=O)[O-])=C1Nc1ccc(O)c(Cl)c1	Sm TGR inh 7.08µM
CCCn1c(NCc2ccc3c(c2)OCO3)nc2ccccc21	Sm TGR inh 89.1µM
Cc1ccc(NC(=O)c2ccc([N+](=O)[O-])o2)c(C)c1	none (no result: Sm TGR inh)
CCCN1CCOC(CC(=O)Nc2ccc([N+](=O)[O-])cc2)C1=O (centres undefined)	Sm TGR inh 28µM
Cc1cc(=O)n(Cc2c(F)cccc2Cl)c2c1c(C)nn2C	none (no result: AMA1 RON2 block, AmpC no deterg)
CN(C)/C=C(/C(=O)c1ccccc1)n1cncn1	AmpC detergent inconclusive
Cc1ccc(C2/C(=C(/O)c3ccc(Br)cc3)C(=O)C(=O)N2Cc2ccco2)o1 (centres undefined)	Sm TGR inh 7.9µM
COc1cccc(/C(O)=C2/C(=O)C(=O)N(Cc3ccco3)C2c2ccncc2)c1 (centres undefined)	Sm TGR inh 28.2µM
CCn1c(/C=C2/C(=O)N(C)c3ccccc32)nc2ccccc2c1=O	FMDV inh inconclusive
COCCCNC(=O)C1CCN(Cc2cc3ccccc3n2Cc2cccc(Cl)c2)CC1	none (no result: AMA1 RON2 block, AmpC no deterg)
CCOC(=O)c1c(S(=O)(=O)N2CCCC(C(=O)NCc3ccccc3Cl)C2)c(C)n(C)c1C (centres undefined)	none (no result: AMA1 RON2 block, AmpC no deterg)
O=[N+]([O-])c1cccc(C=NNc2ccc3ccccc3n2)c1O	FMDV inh 10µM (no result: AmpC detergent, Sm TGR inh, AmpC no deterg)
C#CCOCCOCCOCCNc1nc(N2CCN(C(=O)[C@H](CCCCN)n3cc(C(N)[C@H](C)CC)nn3)CC2)nc(N2CCN(C(=O)[C@H](CCC(=O)O)n3cc(C(N)[C@H](C)CC)nn3)CC2)n1 (some centres undefined)	Sm TGR inh 16µM
COc1cc(NC(=O)Cn2ncc3c2-c2ccccc2OC3)cc(OC)c1OC	none
Cc1ccc(CNC(=O)c2cn(C3CCCCC3)c(=O)c3c2c2ccccc2n3C)o1	Sm TGR inh 10µM, FMDV inh inconclusive
O=C(CCCN1C(=O)/C(=C/c2ccccc2Cl)SC1=S)NNC(=O)c1ccc(Cl)cc1Cl	FMDV inh 8.9µM
CCN(Cc1ccncc1)Cc1ccc2c(c1)CN(C(=O)c1ccccc1)CCO2	none (no result: AmpC detergent, AMA1 RON2 block, Sm TGR inh, AmpC no deterg)
O=C(N/N=C/c1ccco1)c1cc(C2CC2)nc2ccccc12	AmpC no deterg 28µM (no result: AMA1 RON2 block, FMDV inh)
COC(=O)c1c(N)sc(C(=O)NCCc2ccccc2)c1C	FMDV inh 6.3µM
Cc1ccc(CNC(=O)Cn2c(=O)n(Cc3ccccc3)c(=O)c3c2c2cc(C)ccc2n3C)cc1	none (no result: AMA1 RON2 block, AmpC no deterg)
O=C(CC1(c2cccc(F)c2)CC(=O)N(Cc2cccnc2)C1=O)N1CCCCCCC1 (centres undefined)	none (no result: AmpC detergent, AMA1 RON2 block, Sm TGR inh, AmpC no deterg)
Cc1sc2ncnc(NCCc3ccc(S(N)(=O)=O)cc3)c2c1C	AmpC detergent inconclusive, FMDV inh 11.2µM
CCC(COC)NC(=O)c1cnn(-c2ncc3c(n2)-c2ccccc2CCC3)c1C (centres undefined)	none (no result: AmpC detergent, AMA1 RON2 block, Sm TGR inh, AmpC no deterg)
COc1cccc(C2CC(=O)N(c3ccc(F)cc3)C3=C2C(=O)OC3)c1OC (centres undefined)	none (no result: AMA1 RON2 block, AmpC no deterg)
O=[N+]([O-])c1ccc(Sc2nc3ccccc3o2)c([N+](=O)[O-])c1	AmpC detergent inconclusive, AMA1 RON2 block 27µM, Sm TGR inh 4µM, FMDV inh 35µM
COc1ccccc1N(C)S(=O)(=O)c1ccc(C(=O)N(C)Cc2cccc(OC)c2OC)cc1	FMDV inh inconclusive (no result: AmpC detergent, Sm TGR inh, AmpC no deterg)
O=C(CNCc1cccs1)Nc1ccc(S(=O)(=O)N2CCCCC2)cc1	none
COC(=O)CN1C(=O)[C@H]2[C@@H](c3ccc(C)o3)N3C(=O)CN(Cc4ccccn4)C(=O)[C@@]3(C)[C@H]2C1=O	AmpC detergent inconclusive, Sm TGR inh 25µM
Cc1c(C(=O)NCC2(N3CCOCC3)CCCC2)cnn1-c1nccc(-c2ccccc2F)n1	none (no result: AmpC detergent, AMA1 RON2 block, Sm TGR inh, AmpC no deterg)
CCOC(=O)N1CCc2c(sc(NCc3ccc(OC)c(Br)c3)c2C(=O)Nc2cc(OC)ccc2OC)C1	none (no result: AMA1 RON2 block, AmpC no deterg)
COc1ccc(O)c(CN2CCOc3c(cc(-c4cccc(OC)n4)cc3OC)C2)c1	none (no result: AmpC detergent, AMA1 RON2 block, Sm TGR inh, AmpC no deterg)
CC(C(=O)N(C)C1CCS(=O)(=O)C1)N1C(=O)/C(=C/c2ccc(F)cc2)SC1=S (centres undefined)	none
COc1ccc(C2CC(=O)Oc3c(C(CCN4CCCC(C)C4)c4ccc(N(C)C)cc4)c(OC)cc(OC)c32)cc1 (centres undefined)	AMA1 RON2 block 17.8µM
COc1ccc(N(C)C(=S)Nc2ccc3nc(C)c(C)nc3c2)cc1	Sm TGR inh 56µM
COc1ccc(N2CCN(C(=O)c3c(C)oc4ncn(CC(C)C)c(=O)c34)CC2)cc1	none (no result: AMA1 RON2 block, AmpC no deterg)
O=[N+]([O-])c1c(NCCO)cc(N2CCCCC2)c2nonc12	none
COc1cc(OC)c2ccc(=O)oc2c1C(CCN1CCN(c2ccccc2)CC1)c1ccc(N(C)C)cc1 (centres undefined)	AMA1 RON2 block 25.1µM
COc1ccc(-c2nnc(SCC(=O)Nc3ccc(C)c(C)c3)s2)cc1	none (no result: AMA1 RON2 block, AmpC no deterg)
O=C(CCN1C(=O)/C(=C/c2ccccc2Cl)SC1=S)NC1C=CS(=O)(=O)C1 (centres undefined)	AmpC no deterg 28µM
CCCCS(=O)(=O)c1oc(-c2ccc(F)cc2)nc1S(=O)(=O)c1ccc(C)cc1	Sm TGR inh 3.16µM, FMDV inh 28.2µM (no result: AMA1 RON2 block, AmpC no deterg)
COc1cc(C(=O)Nc2cc3c(cc2C)n(C)c(=O)c(=O)n3C)cc(OC)c1OC	none (no result: AMA1 RON2 block, AmpC no deterg)
CCn1c(/C=C2\C(=O)N(C)c3ccccc32)nc2ccccc2c1=O	none
O=C(NC1CCCCCC1)c1ccc(CS(=O)Cc2ccccc2Cl)o1 (centres undefined)	Sm TGR inh 32µM
CC(C)C1CC(CCNCc2ccc(N(C)C)cc2)(c2ccccc2)CCO1 (centres undefined)	AMA1 RON2 block inconclusive
CCN1C(=O)[C@H]2[C@@H](c3ccc(-c4ccc5c(c4)OCO5)c(OC)c3)N[C@@](CC(C)C)(C(=O)OC)[C@H]2C1=O	Sm TGR inh 50.1µM
Cc1ccc(Cc2nc3ccccc3nc2SCC(=O)NCc2ccccc2Cl)cc1	none (no result: AMA1 RON2 block, AmpC no deterg)
O=C(Oc1oc(-c2ccco2)nc1C=Nc1ccccc1)c1ccco1	Sm TGR inh 1.6µM, FMDV inh inconclusive
C#CCOCCOCCOCCNc1nc(N2CCN(C(=O)[C@H](CCCCN)n3cc([C@@H](N)CO)nn3)CC2)nc(N2CCN(C(=O)[C@H](Cc3ccc(O)cc3)n3cc([C@@H](N)CC(C)C)nn3)CC2)n1	none
